Test results taken from ChEMBL document CHEMBL1961873, “Compounds: GSK PKIS; Assays: Nanosyn kinase panel” (2012).

Target: T1, Homeodomain-interacting protein kinase 4 (Homo sapiens) (UniProt Q8NE63)
T1 sequence (whole entry): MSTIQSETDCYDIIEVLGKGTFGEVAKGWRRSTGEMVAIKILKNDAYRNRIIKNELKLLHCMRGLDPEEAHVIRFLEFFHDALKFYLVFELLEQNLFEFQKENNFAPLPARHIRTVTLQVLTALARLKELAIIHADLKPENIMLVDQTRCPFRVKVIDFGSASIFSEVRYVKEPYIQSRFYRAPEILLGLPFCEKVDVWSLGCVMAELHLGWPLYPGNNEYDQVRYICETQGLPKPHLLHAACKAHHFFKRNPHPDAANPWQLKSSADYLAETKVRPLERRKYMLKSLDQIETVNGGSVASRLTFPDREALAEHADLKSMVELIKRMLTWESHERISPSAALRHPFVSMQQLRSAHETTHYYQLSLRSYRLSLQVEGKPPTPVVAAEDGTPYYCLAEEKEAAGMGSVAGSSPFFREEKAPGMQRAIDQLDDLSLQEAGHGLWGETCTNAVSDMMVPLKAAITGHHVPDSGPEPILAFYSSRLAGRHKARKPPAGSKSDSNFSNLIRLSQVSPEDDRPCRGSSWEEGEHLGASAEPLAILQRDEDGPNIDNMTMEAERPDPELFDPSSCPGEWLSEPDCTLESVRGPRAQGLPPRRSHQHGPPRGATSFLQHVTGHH
Conditions: at 0.1 µM
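Also: reported as mean inhibition, part of the GSK PKIS dataset.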

Compound	inhibition
Cc1ccc(C(=O)NC2CC2)cc1-c1ccc2[nH]ncc2c1	0.67%
OCc1ccc(-c2nc(-c3ccccn3)c(-c3ccc4c(c3)OCO4)[nH]2)cc1	1.72%
CC(C)c1ccc2c(c1)NC(=O)/C2=N/Nc1ccc(S(N)(=O)=O)cc1	0.27%
CN(C)C(=O)O[C@@H]1CN[C@@H](C#Cc2cc3ncnc(Nc4ccc(OCc5cccc(F)c5)c(Cl)c4)c3s2)C1	-1.55%
COc1cccc(-n2nc(C)c3c(N/N=C(\C)c4ccncc4)ncnc32)c1	-1.56%
COC(=O)c1ccc2c(c1)C(=Cc1cc(Br)c(O)c(Br)c1)C(=O)N2	4.27%
Oc1cccc(-c2nc(-c3ccccc3)[nH]c2-c2ccncc2)c1	10.7%
NS(=O)(=O)c1ccc(N/N=C2\C(=O)Nc3ccc(Cl)cc32)cc1	2.99%
COC(=O)Nc1nc2cc(Oc3ccc(NC(=O)Nc4cccc(Br)c4)cc3)ccc2[nH]1	8.37%
COC(=O)c1cncc(/C=C/c2c(C)cc(O)cc2C)c1	2.51%
COc1cc(/C=N/Nc2ncnc3c2cnn3C(C)C)ccc1O	1.74%
CCS(=O)(=O)c1ccc(OC)c(Nc2nccc(N(C)c3ccc4c(C)n[nH]c4c3)n2)c1	0.52%
[O-][S+]1CCN(Cc2ccc(-c3ccc4ncnc(Nc5ccc(OCc6ccccc6)c(Cl)c5)c4c3)o2)CC1	0.81%
c1ccc(Cc2nc3ccc(Nc4ncnc5ccccc45)cc3[nH]2)cc1	4.87%
CCS(=O)(=O)c1ccc(OC)c(Nc2ncc(-c3cccc(OC)c3)o2)c1	19.5%
CCn1c(-c2nonc2N)nc2ccc(F)cc21	2.47%
CN(C)c1cc2c(Nc3ccc4c(cnn4Cc4ccccc4)c3)ncnc2cn1	0.72%

Compound	inhibition
COc1cc2ncnc(Nc3ccc4c(cnn4Cc4ccccc4)c3)c2cc1OC	-0.51%
O=C1Nc2ccc(-c3cccnc3)cc2C1=Cc1cc(Br)c(O)c(Br)c1	2.35%
COc1cc2ncnc(Nc3ccc(C)c(O)c3)c2cc1OC	3.31%
Cc1ccc2c(-c3ccnc(Nc4ccc5c(c4)OCCO5)n3)c(-c3ccc(C(F)(F)F)cc3)nn2n1	-0.51%
Cc1ccc2c(-c3ccnc(Nc4cccc(C(F)(F)F)c4)n3)c(-c3ccccc3)nn2n1	1.36%
C[C@@H](Oc1cc(-n2cnc3ccc(OC[C@@H](O)CO)cc32)sc1C(N)=O)c1ccccc1Cl	1.18%
CN(C)CCCn1c(-c2nonc2N)nc2cnccc21	0.39%
CN(c1ccc(NC(=O)Nc2ccc(OC(F)(F)F)cc2)cc1)c1ccnc(Nc2cccc(S(N)(=O)=O)c2)n1	62.4%
O=C1Nc2ccccc2/C1=C/Nc1ccc2[nH]c(=O)[nH]c2c1	2.76%
Cc1ccc2c(c1)/C(=N/Nc1ccc(S(N)(=O)=O)cc1)C(=O)N2	-2.11%
CCCN1CCCC(c2ccc(Nc3nc(Nc4cc(F)ccc4C(N)=O)c4cc[nH]c4n3)c(OC)c2)C1 (centres undefined)	58.1%
Nc1nccc(-c2c(-c3ccc(F)cc3)nn3cc(C(F)(F)F)ccc23)n1	-0.17%
NS(=O)(=O)c1ccc(-c2cc3ccncc3cc2OCc2ccccc2)cc1	3.58%
NC(=O)c1sc(-n2cnc3ccccc32)cc1OCc1ccccc1Br	0.95%
O=S(=O)(CCOCc1ccc(-c2ccc3ncnc(Nc4ccc(OCc5cccc(F)c5)c(Cl)c4)c3c2)o1)c1ccccc1	2.22%
Nc1ccc(C#Cc2cncnc2Nc2ccc(OCc3cccc(F)c3)c(Cl)c2)cc1	0.09%
ON=C1CCc2cc(-c3nc(C4CCNCC4)[nH]c3-c3ccncc3)ccc21	-1.3%
